From PubChem BioAssay AID463173 (ICCB-Longwood Screening Facility, Harvard Medical School, 2010)
Screen size: about 52,000 compounds; about 4,300 (8.3%) were called active. The list comes from a sample in which actives are over-represented; it also holds similar structures and randomly drawn compounds. A number with no mark means an inactive call. Rule as the data show it: active = survival mostly below about 52% (no sharp cut-off); inactive = mostly above about 56%.

System: DeltatarO mutant
Experiment: growth inhibition of S. aureus wild type versus tarO mutant, primary screen, teichoic acid synthesis inhibitors, RN4220, OD600 (AID 463173)
Settings: OD600, 18 h, stronger effect = lower value, screened at 18.75 µg/mL (by protocol)

SMILES	survival
COc1ccc(-c2cn3c(n2)sc2cc(C(=O)NCC(C)c4ccccc4)ccc23)cc1 (stereo unspecified)	65%
COc1ccc(NC(=O)CCNS(=O)(=O)c2cccc3nonc23)c(OC)c1	50% (active)
O=c1[nH]c2nonc2nc1/C=C(\O)c1ccccc1	15% (active)
CCOC(=O)c1c(C)oc2nc(C)nc(NCC3CCN(Cc4ccc(F)cc4)CC3)c12	102%
CCCCOc1ccc(C(=O)N(Cc2ccc(C(C)C)cc2)C2CCS(=O)(=O)C2)cc1 (stereo unspecified)	22% (active)
Cc1nn(-c2ccccc2)c(-n2cccc2)c1C(=O)N1CCN(c2ccccc2)CC1	83%
Cc1ccc(Cl)cc1Nc1nn2c(=O)c3ccc(C(=O)N4CCCC(C)C4)cc3nc2s1 (stereo unspecified)	73%
COc1ccc(-c2cc(=O)c3cc(OCC(=O)OC(C)C)ccc3o2)cc1	124%
CCc1ccccc1NC(=O)COCc1cc(-c2ccco2)on1	55%
CCOc1ccc2c(c1)c(=O)c(S(=O)(=O)c1ccc(F)cc1)cn2CC(=O)Nc1ccccc1C	96%
CCOC(=O)c1c(NC(=O)COc2cccc(C(F)(F)F)c2)sc2c1CCC(C)C2 (stereo unspecified)	68%
CCn1cc(/C=C(\NC(=O)c2ccc(OC)cc2)C(=O)NCCCn2ccnc2)c2ccccc21	108%
Cc1ccc(Nc2c3c(nc4nncn24)CCC3)cc1	62%
COc1ccc(OC)c2sc(N3CCN(C(=O)C4CC4)CC3)nc12	-5% (active)
O=C(N/N=C/c1ccc(OC(=O)c2ccco2)cc1)c1ccccn1	92%
COc1ccccc1N1CCN(c2cc(C)nc3nncn23)CC1	81%
CCS(=O)(=O)N1CCc2cc(C(=O)NCc3ccc(OC)cc3)ccc21	89%
Cc1c(Cl)cccc1Nc1sc(C(=O)c2ccccc2)c(N)c1S(=O)(=O)c1ccccc1	71%
CC(C)OCC(O)Cn1c2ccccc2c2ccccc21 (stereo unspecified)	80%
O=C(O)CCCn1c(=O)oc2ccccc21	96%
Cc1ccn2c(Nc3c(C)cccc3C)c(-c3ccc(Cl)s3)nc2c1	37% (active)

SMILES	survival
COc1ccccc1NC(=O)CSC1=Nc2ccccc2C2=NC(CC(=O)NCCc3ccccc3)C(=O)N12 (stereo unspecified)	85%
CCOC(=O)Cn1c(=O)sc2ccccc21	94%
CCOc1ccc(OCC)c(NC(=O)C2CCN(S(=O)(=O)c3ccc(Br)s3)CC2)c1	80%
Cc1cccc(-c2nc(CSCC(=O)N3CCN(c4ccccc4)CC3)c(C)o2)c1	17% (active)
COc1cccc(NC(=O)CCNS(=O)(=O)c2ccc3c(c2)oc(=O)n3C)c1	90%
CCC1(C)CC(=O)c2c(ccc3oc(C(=O)NCc4ccccc4)c(C)c23)O1 (stereo unspecified)	44% (active)
CCN1CCN(c2cc(C)c3cc(NC(=O)c4cc(Cl)ccc4OC)ccc3n2)CC1	8% (active)
CCOC(=O)c1cccc(Nc2cc(-c3ccccc3)ncn2)c1	15% (active)
CC(C)COC(=O)Cc1c(O)c2ccccc2[nH]c1=O	39% (active)
O=C(O)C1C(c2ccccc2)C(C(=O)N2CCCCC2)C1c1ccccc1 (stereo unspecified)	101%
CN1C(C(=O)Nc2cccc(O)c2)=CC(c2ccco2)=NS1(=O)=O	88%
O=C(c1ccccc1)N1CCN(Cc2ccccc2)CC1	72%
Cc1nn(-c2ccccc2)c2sc(C(=O)N/N=C/c3ccccc3)cc12	110%
O=S(=O)(c1ccc(C2CCCCC2)cc1)N1CCN(c2cc(Cl)ccc2Cl)CC1	72%
COc1ccc(-c2noc(N3CCN(c4ccc(Cl)cc4)CC3)n2)cc1OC	80%
CCN1CCN(CCCNC(=O)c2ccc3c(c2)sc2nc(-c4ccc(OC)cc4)cn23)CC1	72%
Cc1ccc(N2C(=O)C3CN4CCCN4C3C2=O)cc1 (stereo unspecified)	78%
O=C(CSc1nnc(Cc2ccccc2)o1)N(c1ccccc1)c1ccccc1	78%
COc1ccc(-c2cc(C(F)(F)F)nc(SCC(=O)N3CCCCC3C)n2)cc1OC (stereo unspecified)	52%
CCOC(=O)c1cc(-c2ccc(F)cc2)n(CC(=O)NC2CCCCCC2)c1C	76%
COc1ccccc1Nc1nc(-c2ccccc2F)nc2ccccc12	73%

SMILES	survival
CCOc1ccc(NC(=O)CCS(=O)(=O)c2cccc3nonc23)cc1	78%
COc1ccc(-c2cn3c(c2C)-c2ccc(C)n2CC3)cc1	91%
O=c1[nH]c(SCc2ccc(Br)cc2)nc2c1CCCC2	52%
COc1cccc(C2CC(=O)Nc3c2ccc(C)c3C)c1OC (stereo unspecified)	94%
COCCCNC(=O)CSc1nc2c(sc3ccccc32)c(=O)n1CCc1ccccc1	72%
CCC(=O)N1CCc2cc(Br)cc(S(=O)(=O)N3CCC(C(=O)Nc4ccccc4F)CC3)c21	43% (active)
CCc1c(C)nc(SCC(=O)N2CCN(c3ccccc3OC)CC2)[nH]c1=O	77%
CC(=O)Nc1nonc1-c1nnc(SCc2ccc(F)cc2Cl)n1C	45%
CCC1CN(C(=O)N2CCC(C(=O)N3CCN(c4cccc(C)c4C)CC3)CC2)c2ccccc2O1 (stereo unspecified)	62%
Cc1cccc(NC(=O)CCNS(=O)(=O)c2cccc3nonc23)c1	44% (active)
CCN(CC)c1ncccc1C(=O)NCc1cccs1	81%
COc1nc(-c2ccc(C)cc2)ccc1-c1noc(-c2ccc(C(C)(C)C)cc2)n1	47%
Cc1ccc(OCCSc2nnc(-c3cccs3)o2)cc1	53%
CCCn1c2ccccc2c2cnn(CC(=O)Nc3ccc(C)cc3Br)c(=O)c21	94%
Cc1cc(Br)ccc1NC(=O)C1(S(=O)(=O)c2ccc(Cl)cc2)CC1	62%
O=C1CC(c2ccccc2)Cc2[nH]c(=O)c(C(=O)Nc3cccc(Cl)c3)cc21 (stereo unspecified)	8% (active)
COCCn1c(CNC(=O)c2cccc(C)c2)nc2cccnc21	95%
CCSc1ncc(Cl)c(C(=O)N2CCN(c3ccccc3OC)CC2)n1	76%
Brc1cccc(-c2nnn3c2nc(N2CCCCC2)c2ccccc23)c1	62%
